# Records with an inconclusive call do not appear. Calls of active or inactive are those of the source. How the source made its calls: active means hit-call score of the fitted dose curve at least 0.9, where 1 is the maximum; inconclusive means response in the unintended direction; inactive means score below 0.9.
# Assays:
# [1] = system: NCBI gene 24521; experiment: NVS_IC_rKATPCh: NovaScreen (NVS) Ion Channel Assay for rat Potassium Channel, ATP-Sensitive (KATPCh) (AID 2283319)
# Procedure, shortened: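 Rat cortical membranes; radioligand binding at ATP-sensitive K channel site, filter-based scintillation counting 2 h after dosing. Single-point duplicate screen at 25 uM, hits rerun in concentration-response up to 50 uM; loss of signal versus DMSO.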
# [2] = molecular target: Sodium channel protein type 1 subunit alpha (Rattus norvegicus) (UniProt P04774); experiment: NVS_IC_rNaCh_site2: NovaScreen (NVS) Ion Channel Assay for rat Sodium Channel, Site 2 (NaCh) (AID 2283322);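 further: hit means loss of radioligand binding signal relative to DMSO so AC50 marks displacement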
# Procedure, shortened: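 Membranes: rat forebrain. Format: competitive radioligand displacement, filter separation, scintillation readout, 1 h exposure. Primary screen in duplicate at 25 uM; actives retested in concentration series.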
# [3] = molecular target: human Constitutive Androstane Receptor (CAR), NR1I3 (gene 9970) (UniProt Q14994); experiment: NVS_NR_hCAR_Agonist: NovaScreen (NVS) Nuclear Receptor Binding Assay for human Constitutive Androstane Receptor Agonism (CAR) (AID 2283328)
# human Constitutive Androstane Receptor (CAR), NR1I3 (gene 9970), sequence (Q14994 whole entry, looked up): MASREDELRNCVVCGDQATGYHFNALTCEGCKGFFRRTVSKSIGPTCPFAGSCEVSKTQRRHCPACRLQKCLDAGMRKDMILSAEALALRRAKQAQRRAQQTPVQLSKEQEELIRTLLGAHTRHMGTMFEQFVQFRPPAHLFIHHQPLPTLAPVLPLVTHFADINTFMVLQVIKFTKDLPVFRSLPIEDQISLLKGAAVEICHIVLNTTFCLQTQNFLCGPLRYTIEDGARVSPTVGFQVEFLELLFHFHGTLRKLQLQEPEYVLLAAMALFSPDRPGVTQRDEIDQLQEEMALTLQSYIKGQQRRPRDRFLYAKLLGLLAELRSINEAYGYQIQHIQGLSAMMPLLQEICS
# Procedure, shortened: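 Cell-free TR-FRET binding readout with extracted human CAR protein, read 1 h after dosing. Gain of signal fitted against DMSO baseline. Single-concentration duplicates at 25 uM, then concentration-response up to 50 uM for actives.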
# [4] = molecular target: human Serotonin, 5-Hydroxytryptamine Receptor 3 (5HT3), HTR3A (gene 3359) (UniProt P46098); experiment: NVS_LGIC_h5HT3: NovaScreen (NVS) Ligand-Gated Ion Channel Assay for human Serotonin, 5-Hydroxytryptamine Receptor 3 (5HT3) (AID 2283325)
# human Serotonin, 5-Hydroxytryptamine Receptor 3 (5HT3), HTR3A (gene 3359), sequence (P46098 whole entry, looked up): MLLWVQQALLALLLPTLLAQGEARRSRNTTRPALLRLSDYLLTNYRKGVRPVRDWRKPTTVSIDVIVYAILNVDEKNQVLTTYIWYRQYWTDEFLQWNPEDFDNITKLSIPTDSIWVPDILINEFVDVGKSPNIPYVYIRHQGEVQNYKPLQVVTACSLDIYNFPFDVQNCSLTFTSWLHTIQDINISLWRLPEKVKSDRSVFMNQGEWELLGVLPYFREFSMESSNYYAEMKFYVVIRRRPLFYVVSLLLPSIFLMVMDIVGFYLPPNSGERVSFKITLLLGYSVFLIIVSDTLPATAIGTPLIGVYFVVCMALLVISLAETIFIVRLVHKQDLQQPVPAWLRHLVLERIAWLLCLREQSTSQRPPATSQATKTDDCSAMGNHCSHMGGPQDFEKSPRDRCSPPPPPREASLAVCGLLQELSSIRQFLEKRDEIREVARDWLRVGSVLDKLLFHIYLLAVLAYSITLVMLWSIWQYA
# Procedure, shortened: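 Radioligand displacement binding to human 5-HT3 from HEK293 membranes, read by filter-based scintillation counting after 1 h. Screen at 25 uM in duplicate; chemicals passing threshold were retested in concentration-response up to 50 uM.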
# [5] = molecular target: rat Glutamate, NMDA Agonist Site (GluNMDA), Grin1 (gene 24408) (UniProt P35439); experiment: NVS_LGIC_rGluNMDA_Agonist: NovaScreen (NVS) Ligand-Gated Ion Channel Assay for rat Glutamate, NMDA Agonist Site (GluNMDA) (AID 2283327)
# Procedure, shortened: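 Rat forebrain membranes, radioligand binding in the agonist-site protocol; 1 h after dosing; filter-based scintillation counting. Single-concentration duplicate screen at 25 uM, then concentration-response up to 50 uM for actives; gain-of-signal vs DMSO.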
# [6] = molecular target: rat Glutamate, AMPA Site (AMPA), Gria1 (gene 50592) (UniProt P19490); experiment: NVS_LGIC_rAMPA: NovaScreen (NVS) Ligand-Gated Ion Channel Assay for rat Glutamate, AMPA Site (AMPA) (AID 2283324)
# rat Glutamate, AMPA Site (AMPA), Gria1 (gene 50592), sequence (P19490 whole entry, looked up): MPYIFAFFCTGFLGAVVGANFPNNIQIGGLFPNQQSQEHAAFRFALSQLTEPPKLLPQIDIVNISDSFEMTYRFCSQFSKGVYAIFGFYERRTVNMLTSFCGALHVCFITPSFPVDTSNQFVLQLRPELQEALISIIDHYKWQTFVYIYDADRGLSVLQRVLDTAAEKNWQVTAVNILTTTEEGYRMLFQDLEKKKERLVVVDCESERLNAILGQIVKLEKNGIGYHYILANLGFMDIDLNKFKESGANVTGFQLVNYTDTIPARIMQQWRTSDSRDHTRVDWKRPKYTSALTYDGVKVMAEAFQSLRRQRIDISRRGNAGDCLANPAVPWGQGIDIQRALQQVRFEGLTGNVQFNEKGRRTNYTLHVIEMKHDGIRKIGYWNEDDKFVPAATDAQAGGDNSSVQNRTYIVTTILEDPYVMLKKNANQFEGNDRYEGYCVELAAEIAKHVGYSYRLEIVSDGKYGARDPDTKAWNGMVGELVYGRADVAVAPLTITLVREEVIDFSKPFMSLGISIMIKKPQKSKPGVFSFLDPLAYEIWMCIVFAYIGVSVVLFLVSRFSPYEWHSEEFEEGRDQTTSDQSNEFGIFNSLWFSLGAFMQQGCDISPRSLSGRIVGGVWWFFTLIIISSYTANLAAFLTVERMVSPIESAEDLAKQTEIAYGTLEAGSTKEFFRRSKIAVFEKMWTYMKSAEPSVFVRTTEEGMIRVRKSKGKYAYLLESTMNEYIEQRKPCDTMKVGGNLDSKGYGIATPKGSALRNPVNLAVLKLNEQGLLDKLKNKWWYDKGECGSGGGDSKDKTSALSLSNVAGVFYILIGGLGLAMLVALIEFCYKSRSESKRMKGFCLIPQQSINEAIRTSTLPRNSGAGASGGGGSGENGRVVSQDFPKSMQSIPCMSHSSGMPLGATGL
# Procedure, shortened: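 Rat forebrain membranes; radioligand binding read 1 h after dosing by filtration and scintillation counting. Duplicate single-point screen at 25 uM, then concentration-response to 50 uM for threshold hits (e.g. 30% inhibition); loss of signal vs DMSO.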
# [7] = NVS_IC_rCaDHPRCh_L: NovaScreen (NVS) Ion Channel Assay for rat Calcium Channel, Type L, Dihydropyridine Site (CaDHPRCh_L) (AID 2283320)
# Procedure, shortened: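 Radioligand binding to dihydropyridine site on rat cortical membranes, filter-based scintillation counting, 1 h after dosing. Screened in duplicate at 25 uM; actives rerun in concentration-response up to 50 uM. Loss of signal versus DMSO baseline.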
# [8] = molecular target: rat Opioid Receptor, Non-selective Binding, Oprm1 (gene 25601) (UniProt P33535); experiment: NVS_GPCR_rOpiate_NonSelective: NovaScreen (NVS) G Protein-Coupled Receptor Assay for rat Opioid Receptor, Non-selective Binding (AID 2283318)
# rat Opioid Receptor, Non-selective Binding, Oprm1 (gene 25601), sequence (P33535 whole entry, looked up): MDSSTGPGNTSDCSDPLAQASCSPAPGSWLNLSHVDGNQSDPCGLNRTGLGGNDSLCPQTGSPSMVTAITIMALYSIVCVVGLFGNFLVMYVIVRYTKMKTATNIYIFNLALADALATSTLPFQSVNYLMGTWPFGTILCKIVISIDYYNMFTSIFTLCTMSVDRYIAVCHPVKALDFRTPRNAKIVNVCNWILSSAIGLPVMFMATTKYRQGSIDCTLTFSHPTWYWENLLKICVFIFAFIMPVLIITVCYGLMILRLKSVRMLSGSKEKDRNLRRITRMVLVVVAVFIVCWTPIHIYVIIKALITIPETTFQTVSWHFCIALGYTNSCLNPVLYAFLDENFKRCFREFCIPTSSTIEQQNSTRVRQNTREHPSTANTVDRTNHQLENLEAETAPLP
# Description: NVS_GPCR_rOpiate_NonSelective is a biochemical, single-readout assay that uses extracted gene-proteins from Rat forebrain membranes in a tissue-based cell-free assay. Measurements were taken 1.5 hours after chemical dosing in a 48-well plate.NVS_GPCR_rOpiate_NonSelective is one of one assay component(s) measured or calculated from the NVS_GPCR_rOpiate_NonSelective assay. It is designed to make measurements of radioligand binding, a form of binding reporter, as detected with scintillation counting signals by Filter-based radiodetection technology.Data from the assay component NVS_GPCR_rOpiate_NonSelective was analyzed into 1 assay endpoint. This assay endpoint, NVS_GPCR_rOpiate_NonSelective, was analyzed in the positive analysis fitting direction relative to DMSO as the negative control and baseline of activity. Using a type of binding reporter, loss-of-signal activity can be used to understand changes in the binding as they relate to the gene Oprm1. Furthermore, this assay endpoint can be referred to as a primary readout, because the performed assay has only produced 1 assay endpoint. To generalize the intended target to other relatable targets, this assay endpoint is annotated to the gpcr intended target family, where the subfamily is rhodopsin-like receptor.
# Binding assays used specific radioligands (tritiated, iodinated) with non-radioactive competitive displacement ligands in agonist or antagonist protocols (as indicated) and various reference compounds and inhibitors to titrate specific binding to receptors and transporters. Most enzyme assays (CYPs, kinases, phosphatases, proteases, HDACs) used recombinant protein and specific substrates (fluorescence mostly, some colorimetric and radioactive) and inhibitors, followed by a biochemical separation of substrate and product. All assays for the biochemical HTS were initially run in duplicate at a single concentration (10 uM for CYP450 assays and 25 uM for all others). […] Each assay was run with positive and negative controls, and concurrent controls on every plate. The follow-up (secondary) screen tested active chemical-pairs in concentration series, as well as a few additional assays not tested in the primary screen, some selected negative inactives, and several cases re-run in the concentration series for confirmatory purposes.
# [9] = molecular target: rat Gamma-Aminobutyric Acid Type A Receptor, Non-Selective (GABAR-NonSelective), Gabra1 (gene 29705) (UniProt P62813); experiment: NVS_LGIC_rGABAR_NonSelective: NovaScreen (NVS) Ligand-Gated Ion Channel Assay for rat Gamma-Aminobutyric Acid Type A Receptor, Non-Selective (GABAR-NonSelective) (AID 2283326)
# rat Gamma-Aminobutyric Acid Type A Receptor, Non-Selective (GABAR-NonSelective), Gabra1 (gene 29705), sequence (P62813 whole entry, looked up): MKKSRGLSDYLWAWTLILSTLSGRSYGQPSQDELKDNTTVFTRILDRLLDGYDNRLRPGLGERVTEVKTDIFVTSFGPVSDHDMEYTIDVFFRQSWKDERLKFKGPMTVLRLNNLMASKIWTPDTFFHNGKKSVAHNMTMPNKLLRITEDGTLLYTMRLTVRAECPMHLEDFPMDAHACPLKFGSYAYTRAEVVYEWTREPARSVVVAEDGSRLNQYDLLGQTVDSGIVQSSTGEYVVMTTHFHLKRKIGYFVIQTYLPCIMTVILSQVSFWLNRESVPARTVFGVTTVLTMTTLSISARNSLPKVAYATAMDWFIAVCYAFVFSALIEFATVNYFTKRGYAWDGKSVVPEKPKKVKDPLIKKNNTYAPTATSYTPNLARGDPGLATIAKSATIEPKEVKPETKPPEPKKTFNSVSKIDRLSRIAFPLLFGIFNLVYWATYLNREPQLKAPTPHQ
# Procedure, shortened: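 Radioligand displacement on rat whole-brain extract, 1 h, filter scintillation readout; signal loss fitted versus DMSO. Primary screen in duplicate at 25 uM; hits (e.g. ≥30% inhibition) retested in concentration-response up to 50 uM.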
# [10] = molecular target: bovine Gamma-Aminobutyric Acid Type A Receptor BDZ, alpha 5 site (GABARa5), GABRA5 (gene 523515) (UniProt Q08E50); experiment: NVS_LGIC_bGABARa5: NovaScreen (NVS) Ligand-Gated Ion Channel Assay for bovine Gamma-Aminobutyric Acid Type A Receptor BDZ, alpha 5 site (GABARa5) (AID 2283323)
# bovine Gamma-Aminobutyric Acid Type A Receptor BDZ, alpha 5 site (GABARa5), GABRA5 (gene 523515), sequence (Q08E50 whole entry, looked up): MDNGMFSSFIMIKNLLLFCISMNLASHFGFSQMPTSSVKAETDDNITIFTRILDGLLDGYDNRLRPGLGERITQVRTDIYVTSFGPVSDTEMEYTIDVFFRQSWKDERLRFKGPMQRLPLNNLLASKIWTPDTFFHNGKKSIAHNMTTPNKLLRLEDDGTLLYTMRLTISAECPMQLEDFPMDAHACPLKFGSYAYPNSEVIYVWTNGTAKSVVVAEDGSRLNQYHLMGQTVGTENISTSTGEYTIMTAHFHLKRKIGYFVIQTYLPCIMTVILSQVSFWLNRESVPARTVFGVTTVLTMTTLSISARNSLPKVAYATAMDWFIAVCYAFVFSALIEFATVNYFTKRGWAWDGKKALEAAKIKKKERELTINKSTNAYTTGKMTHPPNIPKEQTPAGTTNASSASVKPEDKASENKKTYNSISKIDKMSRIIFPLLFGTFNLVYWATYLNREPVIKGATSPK
# Procedure, shortened: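 Radioligand competitive displacement binding on bovine hippocampal membranes, read 1 hr after dosing by filter-based scintillation counting. Primary screen at 25 uM in duplicate; actives (e.g. ≥30% inhibition) then run in concentration-response up to 50 uM.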
compound,measurement,setting,value
CCCc1cc(=O)[nH]c(=S)[nH]1,outcome,[1],inactive
CCOC(=O)CCC(=O)OCC,outcome,[2],inactive
CC(C)(C)c1cc(O)c(C(C)(C)C)cc1O,outcome,[3],inactive
CCCCCCCCCCCCCCCC,outcome,[4],inactive
CCCCC(CC)COC(=O)CC(C(=O)OCC(CC)CCCC)S(=O)(=O)O (configuration not stated),outcome,[2],inactive
same,AC50,[5],38.3 µM (active)
CCOc1ccc2c(c1)C(C)=CC(C)(C)N2,outcome,[6],inactive
same,outcome,[4],inactive
Cc1cc(=O)[nH]c(=S)[nH]1,outcome,[7],inactive
O=C(OCCCCCOC(=O)c1ccccc1)c1ccccc1,AC50,[4],0.0428 µM (active)
CC(C)c1ccc(C(=O)N=C(N)N)cc1S(C)(=O)=O,AC50,[8],5.07 µM (active)
same,AC50,[2],34 µM (active)
Nc1nc(N)c2nc(CNc3ccc(C(=O)N[C@@H](CCC(=O)O)C(=O)O)cc3)cnc2n1,AC50,[7],25 µM (active)
same,AC50,[6],23.2 µM (active)
same,outcome,[9],inactive
CNCc1cc(F)ccc1Oc1ccc(Cl)c(Cl)c1,outcome,[4],inactive
CCCCCCCCCCCC(=O)OC,outcome,[4],inactive
CN1CCN(Cc2cc(-c3ccc4[nH]c(=O)oc4c3)co2)[C@@H](c2ccc(F)cc2)C1,AC50,[7],15 µM (active)
same,AC50,[2],7.72 µM (active)
Cc1c(C(=O)O)c(O)cc2c1C(=O)c1c(O)c([C@@H]3O[C@H](CO)[C@@H](O)[C@H](O)[C@H]3O)c(O)c(O)c1C2=O,outcome,[2],inactive
NC(=O)Cn1c(=O)cc(CCN2CCN(c3nccc4sccc34)CC2)c2ccc(F)cc21,AC50,[8],1.45 µM (active)
same,outcome,[2],inactive
CCCCCCCCCCCCCO,outcome,[3],inactive
O=C(N[C@@H](Cc1ccccc1)[C@@H](O)C(=O)N1C[C@@H](O)[C@@H](O)C1)c1cc2cc(Cl)ccc2[nH]1,AC50,[8],25 µM (active)
same,outcome,[2],inactive
COc1cc(S(=O)(=O)O)c(C)cc1N=Nc1c(O)ccc2cc(S(=O)(=O)O)ccc12,AC50,[4],32.8 µM (active)
Cc1cc(NC(=O)C(=O)O)cc(C)c1Oc1ccc(O)c2c1CCC2,outcome,[8],inactive
same,outcome,[6],inactive
COc1ccc(S(=O)(=O)N2C(=O)[C@@](c3ccccc3OC)(N3C[C@H](O)C[C@H]3C(=O)N(C)C)c3cc(Cl)ccc32)c(OC)c1,AC50,[2],39.6 µM (active)
NCC1(Cc2noc(=O)[nH]2)CCCCC1,outcome,[4],inactive
COc1cc(C=O)ccc1O,AC50,[4],15 µM (active)
CCCCc1ccc2c(n1)[C@@H](c1ccc(OC)cc1C[C@H](C)C(=O)O)[C@H](C(=O)O)[C@H]2c1ccc2c(c1)OCO2,AC50,[10],27.5 µM (active)
COCCOC[C@H](CC1(C(=O)NC2CCC(C(=O)O)CC2)CCCC1)C(=O)Oc1ccc2c(c1)CCC2 (some centres not stated),outcome,[8],inactive
same,outcome,[6],inactive
CCCCCCCC=O,outcome,[6],inactive
Oc1ccc2c(c1)OC[C@@H](N1CCC(O)(c3ccc(F)cc3)CC1)[C@H]2O,outcome,[8],inactive
same,outcome,[2],inactive
same,outcome,[4],inactive
same,outcome,[5],inactive
same,outcome,[3],inactive
Cc1ccc(Cl)cc1,AC50,[4],7.56 µM (active)
COc1cc(-c2nc(NC(=O)c3cc4cc(C)cc(C)c4n3CC(=O)O)sc2CCC2CCCCC2)c(OC)cc1Cl,AC50,[7],6.08 µM (active)
same,AC50,[2],9.13 µM (active)
CCc1c(C(=O)NN2CCCCC2)nn(-c2ccc(Cl)cc2Cl)c1-c1ccc(Br)cc1,outcome,[7],inactive
same,AC50,[2],11.5 µM (active)
Cc1nc(-c2ccc3c(c2)CCN(CCC2CCC(NC(=O)/C=C/c4ccc(F)cc4)CC2)CC3)no1 (configuration not stated),AC50,[2],0.265 µM (active)
FC(F)(F)C(F)(F)C(F)(F)C(F)(F)C(F)(F)C(F)(F)CCI,outcome,[7],inactive
